Laboratory results as given in ChEMBL document CHEMBL1157539, “Thousands of chemical starting points for antimalarial lead identification” (Nature, 2010).

test system: HepG2; assay: GSK_TCMDC: Percent inhibition of human HepG2 cell line. Test compounds present at 10uM.; format: functional

Structure (SMILES) | Inhibition [%]
CC1(CCc2ccccc2)N=C(N)N(Cc2ccccc2)C(=O)C1c1ccc(Cl)c(Cl)c1.O=C(O)C(F)(F)F (stereo not given) | 100
Cc1cc(NC(=O)NCCN2CCC(NC(=O)c3ccc(F)cc3)CC2)c2ccccc2n1 | 0
Cc1nnc2c(NC(=O)/C=C/c3ccc(OC(F)(F)F)cc3)cc3cc(Cl)ccc3n12 | 19
Cc1cc(CN2CCC(Nc3ncc(-c4ccsc4)c4nc(C(F)(F)F)ccc34)CC2)no1.Cl | 8
CCOc1ccc(-n2nc3c(Cl)nnc(-c4ccccc4)c3c2-c2ccccc2)cc1 | 0
Cc1ccc(NC(=O)Nc2ccc(Cl)c(C(F)(F)F)c2)cc1-c1ccc(C(=O)Nc2ccncc2)cc1 | 77
O=C(Nc1ccc(-c2csc(-c3nc4ccccc4[nH]3)c2)cc1)Nc1ccc(Cl)c(Cl)c1 | 75
N#Cc1ccccc1S(=O)(=O)N1CCCC(CNC(=O)[C@H](CC2CCCCC2)NC(=O)c2cc3ccccc3s2)C1 (stereo not given in full) | 9
OC(CN1CCN(C2CCCCC2)CC1)Cn1c2ccccc2c2cc(Br)ccc21 (stereo not given) | 14
CCCCOc1cc(OC)c2ccccc2c1CCNCCCCNCCc1c(OCCCC)cc(OC)c2ccccc12.CS(=O)(=O)O | 100
Cc1cc(N[C@@H](Cc2ccccc2)C(=O)NCc2cccc(F)c2)nc(NCC2CCCCC2)n1.O=C(O)C(F)(F)F | 43
O=C(c1c(-c2[nH]c3ccccc3c2C(=O)C(F)(F)F)[nH]c2ccccc12)C(F)(F)F | 18
COc1ccc(-c2ccc(NC(=O)c3cccc(Cl)c3)cc2)cc1CN1CCCN(C)CC1.O=C(O)C(F)(F)F | 48
CN1CCN(c2ccc(-c3cc(-c4cc(F)c(F)c(F)c4)cnc3N)cc2)CC1 | 58
CCCCCCCCCN1CC[C@@H](CCCc2ccnc3ccc(O)cc23)[C@@H](CC)C1.O=C(O)C(=O)O | 58
CN1CCC(C(=O)N(Cc2ccc(-c3ccc(CNCCc4ccccc4)cn3)cc2)C2Cc3ccccc3C2)CC1.O=C(O)C(F)(F)F | 65
CN(C)Cc1ccc(-c2cc3ncnc(Nc4ccc(OCc5cccc(F)c5)c(Cl)c4)c3s2)[nH]1 | 53
CC(=O)Nc1ccc(OCCN(CC(C)C)c2ccc(C(F)(F)F)c(C#N)c2)c(Cl)c1 | 13
COc1cc(C(=O)NC2CCN(Cc3ccccc3)CC2)ccc1-c1nc2cc(Cl)c(Cl)cc2[nH]1 | 14
NC(=O)c1ccccc1OCC(=O)Nc1cccc(-c2ccc(-c3nc4cc(C(F)(F)F)ccc4[nH]3)cc2)c1 | 58

Structure (SMILES) | Inhibition [%]
N#Cc1cccc(C(=O)Nc2ccc(-c3cccc(CN4CCC(O)CC4)c3)cc2)c1.O=C(O)C(F)(F)F | 33
CS(=O)(=O)CCNCc1nc(-c2ccc3c(Nc4ccc(Cl)cc4F)ccnc3c2)cs1 | 19
Cc1ccccc1C(=O)Nc1cccc(-c2nc3ncccn3c2C)c1 | 0
CNCc1ccc(CN(C)c2nc(N)c3cc(OC)c(OC)cc3n2)cc1.O=C(O)C(F)(F)F | 12
COc1ccc2nc(C)cc(N/N=C/c3ccccc3[N+](=O)[O-])c2c1 | 2
C[C@@H]([C@@H](CCCCc1ccccc1)C(=O)N[C@H](C(=O)Nc1cccnc1)C(C)(C)C)N(O)C=O | 0
N#Cc1ccc(N(CCOc2ccc(Cl)c(Cl)c2)Cc2ccccc2C(F)(F)F)cc1C(F)(F)F | 13
COc1ccccc1CCN(C)CCN1CCC(NC(=O)c2ccc(-c3ccc(C(F)(F)F)cc3)cc2)CC1 | 46
COc1ccc(-c2csc(C(=O)NC3CCC(N4CCC(c5ccccc5C)CC4)CC3)c2)cc1 (stereo not given) | 64
O=C(/C=C/c1ccccc1)N1CCOC(CCN2CCC(c3ccccc3)CC2)(c2ccc(Cl)c(Cl)c2)C1 (stereo not given) | 4
CN1CCN(c2cc(-c3cccc(C(F)(F)F)c3)nc(-c3ccncc3)n2)CC1 | 38
COc1cc(Cc2cnc(N)nc2N)cc(OCCCCCC(=O)O)c1OC.Cl | 0
c1ccc(Nc2nc(-c3ccccn3)cs2)nc1 | 45
COc1cc2nccc(Nc3ccc(OCc4ccc(NC(C)=O)cc4)cc3)c2cc1OC.Cl | 24
CCc1cc([C@H]2O[C@@H](n3cnc4c(NCC(c5ccccc5)c5ccccc5)nc(NCCNc5ccccn5)nc43)[C@H](O)[C@@H]2O)on1.O=CO | 14
Cc1c(OC(C)C)nc2ccccc2c1C(=O)N[C@H](c1cccc(F)c1)C1CC1 | 6
O=C(Nc1cccc(-c2cccc(-c3nc4cc(F)ccc4[nH]3)c2)c1)c1ccoc1 | 36
COCCn1c(C)nc2ccccc2c1=O | 0
COc1cccc(OC)c1OCCCOc1c(C)nc(N)nc1N.Cl | 31
COc1ccc(-c2nc3cccnc3n2CC(=O)Nc2cc(Cl)c(Cl)cc2Cl)c(OC)c1 | 99
